Assay results reported in PubChem BioAssay (NCATS).
Inconclusive results are not listed. Calls of active or inactive are those of the source. Unless noted, calls follow the shape of the dose curve; as a rule, active = well fitted curve in the direction sought with a large enough effect; inconclusive = small, poorly fitted or top-dose-only effect, or another doubt; inactive = no such curve, though single readings can be large; an effect the other way counts as inactive or inconclusive.

Experiments:
[1] = qHTS drug screen for cell cycle checkpoint inhibitors in PARPi-resistant BRCA-mutant ovarian cancer cell lines. (AID 1963452; calls by dose curve); settings: PEO1/OlaR viability, CellTiter-Glo luminescence, 96 h, stronger effect = lower value
In short: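 PEO1, PEO4 and PEO1/OlaR ovarian cancer cells, 600 per well, exposed 96 h at 37C to a dilution series. Viability read by CellTiter-Glo luminescence, normalized to DMSO and empty wells; activity summarized as Z-AUC.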

[2] = qHTS profiling for inhibitors of Plasmodium falciparum proliferation (AID 504749); also: potency is read from the fitted curve at half-maximal effect;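 as to activity, negative = inhibition: 0% = DMSO vehicle and full inhibition = artemisinin control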; as to all read-outs here: nearly all actives have a fitted effect of over 60% in size; settings: P. falciparum in erythrocytes, SYBR Green DNA, 72 h; for activity, negative = inhibition: at 28.7 µM (top of the series)
In short: (§1)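 Parasite proliferation within erythrocytes, 72 h exposure. Endpoint: SYBR Green I fluorescence after overnight lysis at room temperature. Controls: 0.29 uM artemisinin, DMSO.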

[3] = test system: 3D7; assay: as above; settings: P. falciparum in erythrocytes, SYBR Green DNA, 72 h; series mostly up to 28.7 µM
In short: as §1

[4] = test system: 7G8; assay: as above; settings: P. falciparum in erythrocytes, SYBR Green DNA, 72 h; series mostly up to 28.7 µM
In short: as §1

[5] = test system: AA1029; assay: as above; settings: P. falciparum in erythrocytes, SYBR Green DNA, 72 h; series mostly up to 28.7 µM
In short: as §1

[6] = test system: AS120; assay: as above; settings: P. falciparum in erythrocytes, SYBR Green DNA, 72 h; series mostly up to 28.7 µM
In short: as §1

[7] = test system: ATS189; assay: as above; settings: P. falciparum in erythrocytes, SYBR Green DNA, 72 h; series mostly up to 28.7 µM
In short: as §1

[8] = test system: ATS95; assay: as above; settings: P. falciparum in erythrocytes, SYBR Green DNA, 72 h; series mostly up to 28.7 µM
In short: as §1

[9] = test system: C2A; assay: as above; settings: P. falciparum in erythrocytes, SYBR Green DNA, 72 h; series mostly up to 28.7 µM
In short: as §1

[10] = test system: CP185; assay: as above; settings: P. falciparum in erythrocytes, SYBR Green DNA, 72 h; series mostly up to 28.7 µM
In short: as §1

[11] = test system: CP191; assay: as above; settings: P. falciparum in erythrocytes, SYBR Green DNA, 72 h; series mostly up to 28.7 µM
In short: as §1

[12] = test system: CP192; assay: as above; settings: P. falciparum in erythrocytes, SYBR Green DNA, 72 h; series mostly up to 28.7 µM
In short: as §1

[13] = test system: CP194; assay: as above; settings: P. falciparum in erythrocytes, SYBR Green DNA, 72 h; series mostly up to 28.7 µM
In short: as §1

[14] = KB-3-1 P-gp reporter qHTS against the NCATS DSHEA and TCM libraries (AID 1919975); also: 0% is about no effect
In short: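 72 h exposure of KB-3-1 cells (DMEM, 10% FBS) to DSHEA/TCM samples, concentration-response; cell viability measured as CellTiter-Glo luminescence after 30 min at room temperature.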

[15] = qHTS Counterscreen for compound interference against the NCATS DSHEA and TCM libraries (AID 1919978); settings: firefly luciferase detection reagent interference, luminescence; also: % of control where 0% means no effect
In short: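 Read-out is luminescence after 30 min at RT with luciferin detection reagent. Before that, compounds (19.5 nM to 39.8 uM final) sat 15 min at RT with 1 uM D-luciferin or 100 mM potassium phosphate buffer. PTC124 served as intraplate control.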

[16] = Dual reporter qHTS for agonist of Pregnane X Receptor (hPXR) against the NCATS DSHEA and TCM libraries: Fluorescence readout (AID 1920058); also: 0% is about no effect
In short: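 HepG2 hPXR-Luc, 2000 cells/well, 5 h attach; cpds ~24 h, 37 °C/5% CO2; CellTiter-Fluor 1 h; fluor. Ex/Em 405/540 nm = viability.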

[17] = biological target: Nuclear receptor subfamily 1 group I member 2 (Homo sapiens) (UniProt O75469); assay: Dual reporter qHTS for agonist of Pregnane X Receptor (hPXR) against the NCATS DSHEA and TCM libraries: Luminescence readout (AID 1920059); also: potency is read from the fitted curve at half-maximal effect
Nuclear receptor subfamily 1 group I member 2 (Homo sapiens), sequence (O75469 whole entry, looked up): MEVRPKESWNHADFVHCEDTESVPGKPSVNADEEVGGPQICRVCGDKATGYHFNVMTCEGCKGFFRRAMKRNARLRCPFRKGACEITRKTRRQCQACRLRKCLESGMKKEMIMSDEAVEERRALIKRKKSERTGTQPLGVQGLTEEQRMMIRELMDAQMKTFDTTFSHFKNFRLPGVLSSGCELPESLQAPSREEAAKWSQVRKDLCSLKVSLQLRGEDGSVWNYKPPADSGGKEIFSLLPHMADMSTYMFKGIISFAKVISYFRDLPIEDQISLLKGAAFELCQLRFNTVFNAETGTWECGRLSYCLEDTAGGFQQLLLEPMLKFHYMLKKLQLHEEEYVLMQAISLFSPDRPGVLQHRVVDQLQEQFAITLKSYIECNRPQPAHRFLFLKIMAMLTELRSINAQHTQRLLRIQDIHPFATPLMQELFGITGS
In short: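 hPXR-LucHepG2 cells in phenol red-free DMEM with 5% charcoal-stripped FBS, 2000 cells/well, attached 5 h, then exposed 24 h at 37C to compounds; rifampicin as positive agonist control (2.8 nM–92 uM). Luciferase luminescence read.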

[18] = biological target: Nuclear receptor subfamily 1 group I member 2 (Homo sapiens) (UniProt O75469); assay: Dual reporter qHTS for antagonist of Pregnane X Receptor (hPXR) against the NCATS DSHEA and TCM libraries: Luminescence Readout (AID 1920060);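 also: HepG2 cells carrying hPXR luciferase reporter stimulated with rifampicin at 2 µM; 0% is about no effect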
In short: (§2)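 HepG2 hPXR-Luc, 2000 cells/well, charcoal-stripped FBS medium; 5 h attach; RIF 2 uM final; 24 h 37C/5% CO2; CellTiter-Fluor 1 h, fluor 405/540; ONE-Glo 30 min RT, lum.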

[19] = Dual reporter qHTS for antagonist of Pregnane X Receptor (hPXR) against the NCATS DSHEA and TCM libraries: Fluorescence Readout (AID 1920061); also: 0% is about no effect
In short: as §2

[20] = biological target: Cytochrome P450 1A2 (Homo sapiens) (UniProt P05177); assay: qHTS for inhibitors of CYPIA2 against the NCATS DSHEA and TCM libraries (AID 1919976);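 also: light from luciferin formed by CYP1A2 from a pro-luciferin substrate; % is scaled to controls: 0 for no effect and ±100 for the full control effect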
Cytochrome P450 1A2 (Homo sapiens), sequence (P05177 whole entry, looked up): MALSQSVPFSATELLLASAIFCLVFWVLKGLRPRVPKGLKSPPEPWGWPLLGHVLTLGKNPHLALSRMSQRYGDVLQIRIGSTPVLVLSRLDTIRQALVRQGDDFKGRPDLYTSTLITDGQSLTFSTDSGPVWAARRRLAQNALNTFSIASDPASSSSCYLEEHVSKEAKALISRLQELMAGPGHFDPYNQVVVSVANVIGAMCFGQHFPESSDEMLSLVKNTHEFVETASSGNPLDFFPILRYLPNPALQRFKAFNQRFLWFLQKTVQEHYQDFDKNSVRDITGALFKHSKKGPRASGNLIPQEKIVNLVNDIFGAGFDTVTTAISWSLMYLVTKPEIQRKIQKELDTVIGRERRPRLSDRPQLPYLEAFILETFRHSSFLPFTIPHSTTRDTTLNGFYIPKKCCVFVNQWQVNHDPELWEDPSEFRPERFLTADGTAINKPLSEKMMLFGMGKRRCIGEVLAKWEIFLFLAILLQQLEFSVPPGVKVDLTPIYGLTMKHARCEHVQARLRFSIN
In short: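 CYP1A2 + luciferin substrate, 100 mM KPO4-type buffer; cmpd 15 min RT; 1x NADPH regen, 30-45 min RT dark; detection reagent 30 min RT; luminescence. Minus-enzyme wells as background; furafylline intraplate control.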

[21] = measured here: PEO1 parental Z-AUC

COc1cc(C)c(/C=C/C(C)=C/C=C/C(C)=C/C(=O)O)c(C)c1C
inactive: Z-AUC [1] 0.967 | activity, negative = inhibition ([2]; parasite line A) -5.12% | activity, negative = inhibition ([2]; parasite line B) -0.604% | Potency [3] | Potency [4] | Potency [5] | Potency [6] | Potency [7] | Potency [8] | Potency [9] | Potency [10] | Potency [11] | Potency [12] | Potency [13]
0.941: Z-AUC [1, 21]
1.13: Z-AUC ([1]; measured here: PEO4 Z-AUC)

CNC(=O)[C@H](Cc1c[nH]c2ccccc12)NC(=O)[C@@H](CC(=O)NO)CC(C)C
0.809: Z-AUC ([1]; measured here: PEO4 Z-AUC)
active: Potency ([2]; parasite line A) 11200 nM | Potency [3] 10000 nM | Potency [4] 11200 nM
0.54: Z-AUC [1, 21]
inactive: Z-AUC [1] 0.599 | Potency [5] | Potency [7]

C=CC[C@@H]1/C=C(\C)C[C@H](C)C[C@H](OC)[C@H]2O[C@@](O)(C(=O)C(=O)N3CCCC[C@H]3C(=O)O[C@H](/C(C)=C/[C@@H]3CC[C@@H](O)[C@H](OC)C3)[C@H](C)[C@@H](O)CC1=O)[C@H](C)C[C@@H]2OC
inactive: Z-AUC [1] 1.09
active: Potency ([2]; parasite line A) 2000 nM | Potency ([2]; parasite line B) 1260 nM | Potency [3] 891 nM | Potency [4] 1000 nM | Potency [5] 2000 nM | Potency [6] 1410 nM | Potency [7] 1000 nM | Potency [8] 2240 nM | Potency [9] 251 nM | Potency [10] 891 nM | Potency [11] 1260 nM | Potency [12] 3790 nM | Potency [13] 4260 nM
1.02: Z-AUC ([1]; measured here: PEO4 Z-AUC)
0.699: Z-AUC [1, 21]

NC[C@H]1O[C@H](O[C@H]2[C@H](O)[C@@H](O[C@H]3O[C@H](CO)[C@@H](O)[C@H](N)[C@H]3O)[C@H](N)C[C@@H]2N)[C@H](N)C[C@@H]1O
-0.522: Z-AUC [1, 21]
inactive: Z-AUC [1] -0.784
-0.139: Z-AUC ([1]; measured here: PEO4 Z-AUC)

Oc1ccc(/C=C/c2cc(O)cc(O)c2)cc1
0.679: Z-AUC ([1]; measured here: PEO4 Z-AUC)
1.04: Z-AUC [1, 21]
inactive: outcome [14] | max response [15] -1.38% | outcome [16] | outcome [18] | outcome [19] | Z-AUC [1] 0.778
active: Potency [17] 31600 nM

CC/C=C\C/C=C\C/C=C\CCCCCCCC(=O)O
inactive: outcome [14] | Potency [20] | max response [15] -1.87% | outcome [16] | Potency [17] | outcome [18] | outcome [19] | activity, negative = inhibition ([2]; parasite line A) -1.47% | activity, negative = inhibition ([2]; parasite line B) -1.74% | Potency [3] | Potency [5] | Potency [6] | Potency [7] | Potency [9] | Potency [10] | Potency [12] | Potency [13]

COc1ccc([C@@H]2CC(=O)c3c(O)cc(O[C@@H]4O[C@H](CO[C@@H]5O[C@@H](C)[C@H](O)[C@@H](O)[C@H]5O)[C@@H](O)[C@H](O)[C@H]4O)cc3O2)cc1O
0.67: Z-AUC ([1]; measured here: PEO4 Z-AUC)
0.305: Z-AUC [1, 21]
inactive: Z-AUC [1] -0.188

C=C1[C@H](CO)[C@@H](O)C[C@@H]1n1cnc2c(=O)[nH]c(N)nc21
inactive: Z-AUC [1] 1.7
1.37: Z-AUC ([1]; measured here: PEO4 Z-AUC)
1.15: Z-AUC [1, 21]

CCCCCCCCCCCC(=O)OCC(O)CO (centres undefined)
inactive: outcome [14] | max response [15] 2.27% | outcome [16] | Potency [17] | outcome [18] | outcome [19] | activity, negative = inhibition ([2]; parasite line A) 0.724% | activity, negative = inhibition ([2]; parasite line B) -1.86% | Potency [3] | Potency [4] | Potency [5] | Potency [6] | Potency [7] | Potency [8] | Potency [9] | Potency [10] | Potency [11] | Potency [12] | Potency [13]
